SRC2 inh = inhibition of GAL4-SRC2 driven luciferase reporter, primary screen, SRC2 inhibitor project, cell-based, luminescence | Nuclear receptor coactivator 2 (Homo sapiens), Q15596 | 0.17% of 370,000 active | inhibition, % at 9 µM | HEK293 GAL4-SRC2 luciferase reporter;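 active = inhibition above the mean inhibition of all tested compounds plus 3 SD, set per campaign, cut at about 52% in these data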
GalR3 antagonist = GalR3 antagonists in HEK293 cells, primary screen, cell-based, fluorescence readout. Galanin receptor type 3 (Homo sapiens), O60755. HEK293 GalR3-CNG cAMP membrane potential fluorescence; galR3 body fused to GalR1 C-terminus. inhibition, % at 3 µM. 0.44% of 360,000 active. AID 651719, 2012;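 active = inhibition above the screen-wide average plus 3 SD, cut at about 13% in these data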;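 note: forskolin and galanin both at EC90 stimulate the cells; cAMP rise reported by CNG channel membrane potential dye signal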
NR5A2 inv ag = LRH-1 (NR5A2) inverse agonists, primary screen, cell-based, luminescence, HEK293T, StAR-luciferase reporter. Nuclear receptor subfamily 5 group A member 2 (Homo sapiens), O00482. inhibition, % at 3.6 µM. 0.13% of 360,000 active. AID 602396, 2012. LRH-1 transfected, 24 h;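 active = inhibition above the mean inhibition of all tested compounds plus 3 SD, cut at about 73% in these data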
COUP-TFII inh = NR2F2 transcriptional activity inhibitors, primary screen, cell-based, luciferase reporter, HEK293T, luminescence | inhibition, % at 8.6 µM | AID 686940, 2013 | 0.7% of 370,000 active | HEK293T NGFI-A luciferase reporter;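 active = inhibition above a per-plate cutoff, mean inhibition of test wells between control levels plus 3 SD, cut at about 38% in these data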;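 note: cells cotransfected with COUP-TFII expression vector driving the NGFI-A reporter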
SRC1 inh = SRC1 coactivator transcriptional activity inhibitors, primary screen, cell-based, luminescence | Nuclear receptor coactivator 1 (Homo sapiens), Q15788 | HEK293 GAL4-SRC1 luciferase reporter | inhibition, % at 3.6 µM | 0.12% of 360,000 active;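 active = inhibition above the campaign mean plus 3 SD, with each screening campaign given its own cutoff, cut at about 60% in these data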
NCOA3 inh = SRC3 coactivator transcriptional activity inhibitors, primary screen, cell-based, luminescence | HEK293 GAL4-SRC3 luciferase reporter | inhibition, % at 3.6 µM | 0.17% of 360,000 active | AID 588352, 2011;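 active = inhibition above a per-campaign cutoff, the mean of all compounds plus 3 SD, cut at about 60% in these data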;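 note: higher means less SRC3-driven luciferase light from the GAL4 reporter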
Target sequence (Q9Y6Q9 whole entry, looked up, the tested form may be a part): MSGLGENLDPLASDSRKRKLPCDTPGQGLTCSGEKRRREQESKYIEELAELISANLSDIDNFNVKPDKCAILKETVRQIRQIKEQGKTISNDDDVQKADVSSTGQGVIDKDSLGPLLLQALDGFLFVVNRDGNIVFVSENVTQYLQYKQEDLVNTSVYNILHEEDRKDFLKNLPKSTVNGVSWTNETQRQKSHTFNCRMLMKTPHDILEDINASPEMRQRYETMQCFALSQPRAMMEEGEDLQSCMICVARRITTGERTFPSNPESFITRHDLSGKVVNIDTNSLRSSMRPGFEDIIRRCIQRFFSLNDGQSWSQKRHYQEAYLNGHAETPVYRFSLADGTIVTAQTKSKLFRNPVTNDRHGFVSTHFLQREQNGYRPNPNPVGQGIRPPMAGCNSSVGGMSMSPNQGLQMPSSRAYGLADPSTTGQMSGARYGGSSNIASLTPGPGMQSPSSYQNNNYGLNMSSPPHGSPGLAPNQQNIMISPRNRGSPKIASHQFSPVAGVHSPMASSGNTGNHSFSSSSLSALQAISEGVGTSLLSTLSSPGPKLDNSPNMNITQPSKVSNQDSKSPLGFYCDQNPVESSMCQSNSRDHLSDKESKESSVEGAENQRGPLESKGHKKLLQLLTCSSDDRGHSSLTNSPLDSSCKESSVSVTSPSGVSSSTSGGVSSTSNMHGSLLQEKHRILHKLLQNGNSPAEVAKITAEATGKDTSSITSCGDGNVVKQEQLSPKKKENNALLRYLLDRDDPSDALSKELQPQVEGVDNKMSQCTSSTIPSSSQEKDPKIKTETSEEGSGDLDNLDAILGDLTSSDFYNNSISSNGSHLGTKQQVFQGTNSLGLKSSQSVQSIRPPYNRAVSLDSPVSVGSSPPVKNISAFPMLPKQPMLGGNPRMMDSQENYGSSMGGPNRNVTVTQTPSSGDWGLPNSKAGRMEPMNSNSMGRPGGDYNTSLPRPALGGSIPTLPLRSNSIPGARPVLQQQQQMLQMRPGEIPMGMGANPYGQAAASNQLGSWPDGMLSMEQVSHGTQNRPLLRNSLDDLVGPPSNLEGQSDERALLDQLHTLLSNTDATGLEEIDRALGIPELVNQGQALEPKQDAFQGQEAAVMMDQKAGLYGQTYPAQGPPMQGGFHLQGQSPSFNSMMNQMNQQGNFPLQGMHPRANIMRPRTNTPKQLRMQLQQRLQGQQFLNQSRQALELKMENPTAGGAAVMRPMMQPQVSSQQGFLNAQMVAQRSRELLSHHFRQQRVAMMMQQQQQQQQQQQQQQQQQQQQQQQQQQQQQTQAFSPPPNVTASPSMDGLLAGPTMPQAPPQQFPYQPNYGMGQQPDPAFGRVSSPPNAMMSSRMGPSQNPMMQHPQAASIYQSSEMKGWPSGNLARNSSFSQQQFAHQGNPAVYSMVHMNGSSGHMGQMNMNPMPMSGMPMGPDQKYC
Gal4-VP16 ctr = Gal4-VP16 luciferase reporter inhibitors, counter-screen for COUP-TFII antagonist project, cell-based, luminescence, HEK293. shares compounds with COUP-TFII inh. inhibition, % at 8.5 µM. 25% of 2,500 active. AID 687007, 2013; in the data active = inhibition above about 13%
NR2F2 inh conf = NR2F2 transcriptional activity inhibitors, confirmation, cell-based, luciferase reporter, HEK293, triplicate; HEK293 NGFI-A luciferase reporter, luminescence; 45% of 2,500 active; inhibition, % at 8.5 µM; shares compounds with COUP-TFII inh;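 active = mean inhibition over three repeats above a set limit taken from the earlier primary screen, cut at about 38% in these data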
Large screens that a line does not name were inactive (follow-up assays come after a bar, where shown). Only some compounds are listed: those with a hit (about 1.1% of all), similar ones and a draw of the others.

Cc1cc(C(=O)COC(=O)c2cccnc2Cl)c(C)n1CC1CCCO1 (configuration not stated)	COUP-TFII inh 63 | Gal4-VP16 ctr inactive | NR2F2 inh conf 56
O=C(COC(=O)c1ccc(Sc2ncn[nH]2)c([N+](=O)[O-])c1)Nc1ccc(Cl)cc1	none (no result: GalR3 antagonist, NR5A2 inv ag, SRC1 inh, NCOA3 inh)
CCOc1cc(/C=C2\CN(C)C/C(=C\c3ccc(O)c(OCC)c3)C2=O)ccc1O	COUP-TFII inh 78 | Gal4-VP16 ctr 57 | NR2F2 inh conf 82
CCOC(=O)CC[C@H]1CC[C@]2(CCCN(C(=O)c3ccno3)C2)O1	none (no result: GalR3 antagonist, NR5A2 inv ag, SRC1 inh, NCOA3 inh)
CC1=CC(=O)C(C2CCCCC2)=C/C1=N\OS(=O)(=O)c1ccccc1	COUP-TFII inh 48 (no result: SRC2 inh, GalR3 antagonist, NR5A2 inv ag, SRC1 inh, NCOA3 inh) | Gal4-VP16 ctr inactive | NR2F2 inh conf inactive
COc1ccccc1C(=O)NC1CCCCN(Cc2ccc(OC(F)(F)F)cc2)C1=O (configuration not stated)	none (no result: GalR3 antagonist, NR5A2 inv ag, SRC1 inh, NCOA3 inh)
Cc1cc(Oc2ccc(N)cn2)cc(C)c1Cl	COUP-TFII inh 38 | Gal4-VP16 ctr inactive | NR2F2 inh conf inactive
COc1cc(SC)ccc1C(=O)N1CCN(Cc2ccc3c(c2)OCO3)CC1	COUP-TFII inh 48 | Gal4-VP16 ctr inactive | NR2F2 inh conf inactive
COc1ccc(C=Nn2c(-c3ccc(F)cc3)n[nH]c2=S)cc1OCc1ccccc1	none (no result: GalR3 antagonist, NR5A2 inv ag, SRC1 inh, NCOA3 inh)
Cc1cc(C)c(C(=O)/C=C/c2ccc3c(c2)OCO3)c(=O)[nH]1	none
COc1ccc(Cn2cc(COC(=O)Nc3ccc(F)cc3)nn2)cc1	none (no result: GalR3 antagonist, NR5A2 inv ag, SRC1 inh, NCOA3 inh)
Cc1ccc(Cl)cc1N1CCN(C(=O)CSc2nnc3n2C(C)(C)Cc2ccccc2-3)CC1	COUP-TFII inh 63 | Gal4-VP16 ctr inactive | NR2F2 inh conf 50
CCOC(=O)[C@@]12CN(C(=O)OC(C)(C)C)CC=C1N(Cc1ccc(OC)cc1)C(=O)[C@H]2CC(=O)N1CCSCC1	none (no result: GalR3 antagonist, NR5A2 inv ag, SRC1 inh, NCOA3 inh)
Cc1nc(NCCc2ccc(S(N)(=O)=O)cc2)c2c(C)c(C)sc2n1	COUP-TFII inh 48.0 | Gal4-VP16 ctr inactive | NR2F2 inh conf inactive
CC(C)(C)c1ccc(Oc2ccc(N)cn2)cc1	SRC2 inh 86, COUP-TFII inh 78 | Gal4-VP16 ctr 76 | NR2F2 inh conf 67
CCOC(=O)N1CCC(Nc2ncnc3c2cnn3-c2ccc(C)cc2C)CC1	COUP-TFII inh 59 | Gal4-VP16 ctr inactive | NR2F2 inh conf 43
CCC(C)(C)c1ccc(OCCCC[n+]2ccccc2)c(C(C)(C)CC)c1	COUP-TFII inh 54.1 | Gal4-VP16 ctr inactive | NR2F2 inh conf inactive
O=C(CSc1nc2ccccc2n1Cc1ccccc1Cl)NN=C/C(Br)=C/c1ccccc1	none (no result: GalR3 antagonist, NR5A2 inv ag, SRC1 inh, NCOA3 inh)
Cc1cc(/C=C2\SC(=S)N(C)C2=O)c(C)n1-c1ccc(O)cc1	SRC2 inh 72.6, COUP-TFII inh 83.6, SRC1 inh 80.2, NCOA3 inh 80.6 | Gal4-VP16 ctr 68.2 | NR2F2 inh conf 98.5
COc1ccccc1N=Nc1nc(-c2ccccc2)c(-c2ccccc2)[nH]1	none
CCN(CC)C(=O)CC[C@@H]1CC[C@]2(CCCN(C(=O)c3cccnc3)C2)O1	none (no result: GalR3 antagonist, NR5A2 inv ag, SRC1 inh, NCOA3 inh)
COc1cccc(Cn2c(NCc3ccco3)nc3c2c(=O)n(C)c(=O)n3C)c1	COUP-TFII inh 49.2 (no result: NR5A2 inv ag, SRC1 inh, NCOA3 inh) | Gal4-VP16 ctr inactive | NR2F2 inh conf inactive
CC(C)(C)c1ccc(Oc2ccc(NC(=O)c3ccccc3C(=O)O)cn2)cc1	SRC2 inh 85, COUP-TFII inh 80 | Gal4-VP16 ctr 47 | NR2F2 inh conf inactive
CC1(C(=O)NCc2cccnc2)Cc2c(-c3cccc(C(F)(F)F)c3)ccnc2O1 (configuration not stated)	COUP-TFII inh 39 | Gal4-VP16 ctr inactive | NR2F2 inh conf inactive
CC(C)(C)c1ccc(-c2noc(CCC(=O)NCc3ccco3)n2)cc1	SRC2 inh 63.3, COUP-TFII inh 38.1 | Gal4-VP16 ctr 25.4 | NR2F2 inh conf 57.2
COc1ccc(NC(=O)COc2ccccc2Cc2ccccc2)cc1S(N)(=O)=O	COUP-TFII inh 44 | Gal4-VP16 ctr inactive | NR2F2 inh conf inactive
Cc1cc(OCC(C)CN2CCC(C(O)(c3ccccc3)c3ccccc3)CC2)ccc1Br (configuration not stated)	none (no result: GalR3 antagonist, NR5A2 inv ag, SRC1 inh, NCOA3 inh)
CCOC(=O)[C@@]12CCCC=C1N(CCc1ccc(Cl)cc1)C(=O)[C@H]2CC(=O)N1CCCC1	COUP-TFII inh 44 (no result: GalR3 antagonist, NR5A2 inv ag, SRC1 inh, NCOA3 inh) | Gal4-VP16 ctr inactive | NR2F2 inh conf 40
CC(C)[C@H](CO)N(Cc1cccc(F)c1)c1nc(Nc2cccc(Cl)c2)c2ncn(C(C)C)c2n1	none
O=C(Nc1nc2cc3c(cc2s1)OCCO3)C1=COCCO1	SRC2 inh 68, COUP-TFII inh 81, NCOA3 inh 65 | Gal4-VP16 ctr 56 | NR2F2 inh conf 77
CC[C@@H](CCC(=O)N(c1ccccc1)c1ccccc1)c1ccc(C)cc1	none (no result: GalR3 antagonist, NR5A2 inv ag, SRC1 inh, NCOA3 inh)
Cc1ccc(-c2cc3cccc[n+]3cc2-c2ccc(C)cc2)cc1	NR5A2 inv ag 84, COUP-TFII inh 66 | Gal4-VP16 ctr inactive | NR2F2 inh conf 54
CCN(CC)c1ccc(/C=C/c2cccc[n+]2C)c(OC)c1	GalR3 antagonist 18, NR5A2 inv ag 82, COUP-TFII inh 78 | Gal4-VP16 ctr 19 | NR2F2 inh conf 74
Cc1noc(C)c1COc1ccccc1C(=O)N(C)Cc1ccc(C(C)(C)C)cc1	COUP-TFII inh 41 | Gal4-VP16 ctr inactive | NR2F2 inh conf inactive
C[C@H](O)[C@@H]1C(=O)N2CCc3c([nH]c4c(-c5ccc6c(c5)OCO6)cccc34)[C@@H]2C[C@@H]1N(C)C(=O)c1ccccc1F	none (no result: GalR3 antagonist, NR5A2 inv ag, SRC1 inh, NCOA3 inh)
CCN(CC)c1ccc2nc3ccc(N)cc3[n+](-c3ccccc3)c2c1	NR5A2 inv ag 86.6, COUP-TFII inh 77.0, NCOA3 inh 66.7 | Gal4-VP16 ctr 21.0 | NR2F2 inh conf 73.0
COc1cccc2c1OCC(C(=O)O)C2 (configuration not stated)	none
CC[C@H](CCCc1ccc(OC)cc1)CCC(=O)N1CCOCC1	none (no result: GalR3 antagonist, NR5A2 inv ag, SRC1 inh, NCOA3 inh)
